# Assay results as given in the supplement of paper PMC6089552.
# “And” between values parts separate entries of the source, which are not always exact repeats. Identical values can stand only once. The whole screen tested about 3,200 compounds, of which about 300 (9.4%) showed activity. Shown is part of a subset that was picked to be rich in actives. Values without a mark were called inactive.
# Tested on: A673/TR/shEF
# Assay: cell viability (LOESS-normalised, relative to median of negative controls) (log2 ratio); higher = more viable cells (less compound effect), active = hit call of the paper (over 3 MAD below the median)
# Conditions: treatment time: 72 h
# Procedure, shortened: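 A673/TR/shEF Ewing sarcoma cells were plated at 1,500 per well in 384-well plates and cultured with or without doxycycline, added 24 h before compounds, to induce EWS-FLI1 shRNA knockdown. Library compounds at two or more concentrations, alongside DMSO controls, were applied for three days. Cell viability was measured by CellTiter-Glo luminescence on an Envision reader. Readings were LOESS-corrected per plate, divided by the median of negative controls and log2-transformed, and hits were wells lying at least three median absolute deviations from the median of all screened wells.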
# [1] = 0.25 µM, library screen: screen1, EWS-FLI1 expression: high (no doxycycline)
# [2] = 0.25 µM, library screen: screen1, EWS-FLI1 expression: low (doxycycline-induced shRNA knockdown)
# [3] = 2.5 µM, library screen: screen1, EWS-FLI1 expression: high (no doxycycline)
# [4] = 2.5 µM, library screen: screen1, EWS-FLI1 expression: low (doxycycline-induced shRNA knockdown)
# [5] = 0.025 µM, library screen: screen2, EWS-FLI1 expression: high (no doxycycline)
# [6] = 0.025 µM, library screen: screen2, EWS-FLI1 expression: low (doxycycline-induced shRNA knockdown)
# [7] = 0.103 µM, library screen: screen3, EWS-FLI1 expression: high (no doxycycline)
# [8] = 0.103 µM, library screen: screen3, EWS-FLI1 expression: low (doxycycline-induced shRNA knockdown)
# [9] = 0.25 µM, library screen: screen2, EWS-FLI1 expression: high (no doxycycline)
# [10] = 0.25 µM, library screen: screen2, EWS-FLI1 expression: low (doxycycline-induced shRNA knockdown)
# [11] = 0.308 µM, library screen: screen3, EWS-FLI1 expression: high (no doxycycline)
# [12] = 0.308 µM, library screen: screen3, EWS-FLI1 expression: low (doxycycline-induced shRNA knockdown)
# [13] = 0.926 µM, library screen: screen3, EWS-FLI1 expression: high (no doxycycline)
# [14] = 0.926 µM, library screen: screen3, EWS-FLI1 expression: low (doxycycline-induced shRNA knockdown)
# [15] = 2.5 µM, library screen: screen2, EWS-FLI1 expression: high (no doxycycline)
# [16] = 2.5 µM, library screen: screen2, EWS-FLI1 expression: low (doxycycline-induced shRNA knockdown)
# [17] = 2.8 µM, library screen: screen3, EWS-FLI1 expression: high (no doxycycline)
# [18] = 2.8 µM, library screen: screen3, EWS-FLI1 expression: low (doxycycline-induced shRNA knockdown)
# [19] = 8.3 µM, library screen: screen3, EWS-FLI1 expression: high (no doxycycline)
# [20] = 8.3 µM, library screen: screen3, EWS-FLI1 expression: low (doxycycline-induced shRNA knockdown)
# [21] = 25 µM, library screen: screen2, EWS-FLI1 expression: high (no doxycycline)
# [22] = 25 µM, library screen: screen2, EWS-FLI1 expression: low (doxycycline-induced shRNA knockdown)
# [23] = 25 µM, library screen: screen3, EWS-FLI1 expression: high (no doxycycline)
# [24] = 25 µM, library screen: screen3, EWS-FLI1 expression: low (doxycycline-induced shRNA knockdown)
smiles,measurement,setting,value
COC(=O)c1c(OC)cc2c(c1C)Oc1c(Cl)c(OC(C)=O)c(Cl)c(C)c1C(=O)O2,cell viability (log2),[1],0.0846
same,cell viability (log2),[2],0.126
same,cell viability (log2),[3],0.0897
same,cell viability (log2),[4],0.152
COC(=O)C1=C(C)N=c2sc(=Cc3cccnc3)c(=O)n2C1c1ccccc1 (configuration not stated),cell viability (log2),[1],0.123
same,cell viability (log2),[2],0.0677
same,cell viability (log2),[3],0.0796
same,cell viability (log2),[4],0.107
Cn1c(=O)[nH]c2nc[nH]c2c1=O,cell viability (log2),[1],0.0262
same,cell viability (log2),[2],0.135
same,cell viability (log2),[3],0.103
same,cell viability (log2),[4],0.0812
S=c1nc[nH]c2nc[nH]c12,cell viability (log2),[5],0.182
same,cell viability (log2),[6],0.0993
same,cell viability (log2),[7],0.0192
same,cell viability (log2),[8],0.0459
same,cell viability (log2),[1],-0.0045
same,cell viability (log2),[2],-0.00406
same,cell viability (log2),[9],0.161
same,cell viability (log2),[10],0.00291
same,cell viability (log2),[11],0.144
same,cell viability (log2),[12],0.158
same,cell viability (log2),[13],0.0964
same,cell viability (log2),[14],0.0595
same,cell viability (log2),[3],-0.186 (active)
same,cell viability (log2),[4],0.0219
same,cell viability (log2),[15],-0.00564
same,cell viability (log2),[16],0.0787
same,cell viability (log2),[17],0.036
same,cell viability (log2),[18],0.0694
same,cell viability (log2),[19],-0.147
same,cell viability (log2),[20],0.036
same,cell viability (log2),[21],-0.312 (active)
same,cell viability (log2),[22],0.0432
same,cell viability (log2),[23],-0.314 (active)
same,cell viability (log2),[24],0.056
O=C(/C=C/c1ccc(-c2cccc(Cl)c2)o1)c1ccco1,cell viability (log2),[1],0.127
same,cell viability (log2),[2],0.15
same,cell viability (log2),[3],0.147
same,cell viability (log2),[4],0.194
Cn1c(=O)c2[nH]cnc2n(C)c1=O,cell viability (log2),[7],0.139
same,cell viability (log2),[8],0.0982
same,cell viability (log2),[1],0.0899
same,cell viability (log2),[2],0.0721
same,cell viability (log2),[9],0.105 and -0.0181
same,cell viability (log2),[10],0.0369 and 0.0406
same,cell viability (log2),[11],0.11
same,cell viability (log2),[12],0.14
same,cell viability (log2),[13],0.146
same,cell viability (log2),[14],0.0819
same,cell viability (log2),[3],0.127
same,cell viability (log2),[4],0.0623
same,cell viability (log2),[15],0.259 and 0.0738
same,cell viability (log2),[16],0.0969 and 0.00951
same,cell viability (log2),[17],0.155
same,cell viability (log2),[18],0.129
same,cell viability (log2),[19],0.11
same,cell viability (log2),[20],0.0762
same,cell viability (log2),[23],0.117
same,cell viability (log2),[24],0.0984
Nc1nc(=S)c2[nH]cnc2[nH]1,cell viability (log2),[5],0.0835
same,cell viability (log2),[6],0.0155
same,cell viability (log2),[7],0.132
same,cell viability (log2),[8],0.0451
same,cell viability (log2),[1],0.0575
same,cell viability (log2),[2],0.137
same,cell viability (log2),[9],0.0679
same,cell viability (log2),[10],0.0691
same,cell viability (log2),[11],0.156
same,cell viability (log2),[12],0.137
same,cell viability (log2),[13],0.118
same,cell viability (log2),[14],0.102
same,cell viability (log2),[3],-0.318 (active)
same,cell viability (log2),[4],0.0456
same,cell viability (log2),[15],-0.33 (active)
same,cell viability (log2),[16],-0.0263
same,cell viability (log2),[17],0.0258
same,cell viability (log2),[18],0.111
same,cell viability (log2),[19],-0.323 (active)
same,cell viability (log2),[20],0.0181
same,cell viability (log2),[21],-0.96 (active)
same,cell viability (log2),[22],-0.163 (active)
same,cell viability (log2),[23],-0.834 (active)
same,cell viability (log2),[24],0.027
O=c1nc[nH]c2nc[nH]c12,cell viability (log2),[1],0.00725
same,cell viability (log2),[2],-0.0191
same,cell viability (log2),[3],0.152
same,cell viability (log2),[4],0.0891
COc1cc2ccc(=O)oc2c(OC)c1OC,cell viability (log2),[1],0.24
same,cell viability (log2),[2],0.119
same,cell viability (log2),[3],0.156
same,cell viability (log2),[4],0.115
CC(C)/C(O)=C1/C(=O)O[C@@H](c2ccoc2)[C@]2(C)C(O)[C@@H](O)[C@@]34OC5(C)OC67CC(C)(C(O)[C@]6(O)[C@@H](O)[C@]3(O5)C12)[C@H](CC(=O)O)[C@]74C (some centres not stated),cell viability (log2),[1],0.0599
same,cell viability (log2),[2],0.0645
same,cell viability (log2),[3],0.0749
same,cell viability (log2),[4],0.047
COC(=O)C1=C(C)NC2=C(C(=O)CCC2)C1c1coc2ccccc2c1=O (configuration not stated),cell viability (log2),[1],0.109
same,cell viability (log2),[2],0.0579
same,cell viability (log2),[3],0.125
same,cell viability (log2),[4],0.0379
CC(=O)O[C@@H]1CC2C(C)(C)[C@@H](O)CC[C@]2(C)C2CC[C@@]3(C)[C@H](c4ccoc4)OC(=O)[C@H]4O[C@]43[C@@]21C (some centres not stated),cell viability (log2),[1],0.0735
same,cell viability (log2),[2],0.138
same,cell viability (log2),[3],0.203
same,cell viability (log2),[4],0.158
CCOc1cc(/C=C2\SC(=S)N(CCS(=O)(=O)O)C2=O)ccc1O,cell viability (log2),[1],-0.00487
same,cell viability (log2),[2],0.0852
same,cell viability (log2),[3],0.0865
same,cell viability (log2),[4],0.0812
CN1CCN(c2nc3ccccn3c(=O)c2/C=C2\SC(=S)N(CCc3ccccc3)C2=O)CC1,cell viability (log2),[1],-0.00293
same,cell viability (log2),[2],0.00861
same,cell viability (log2),[3],0.0344
same,cell viability (log2),[4],0.124
C[C@H](CCC(=O)O)[C@H]1CC[C@H]2[C@@H]3CC[C@@H]4CCCC[C@]4(C)[C@H]3CC[C@]12C,cell viability (log2),[1],0.0641
same,cell viability (log2),[2],-0.0159
same,cell viability (log2),[3],0.109
same,cell viability (log2),[4],-0.0358
C/C=C(/C)C(=O)O[C@H]1[C@H](OC(C)=O)[C@]2(CO)[C@H](O)C[C@]3(C)C(=CC[C@@H]4[C@@]5(C)CC[C@H](O[C@@H]6O[C@H](C(=O)O)[C@@H](O[C@@H]7O[C@H](CO)[C@@H](O)[C@H](O)[C@H]7O)[C@H](O)[C@H]6O[C@@H]6O[C@H](CO)[C@@H](O)[C@H](O)[C@H]6O)[C@](C)(CO)[C@@H]5CC[C@]43C)[C@@H]2CC1(C)C.C/C=C(\C)C(=O)O[C@H]1[C@H](OC(C)=O)[C@@]2(CO)C(CC1(C)C)C1=CCC3[C@@]4(C)CC[C@H](O[C@@H]5O[C@H](C(=O)O)[C@@H](O[C@@H]6O[C@H](CO)[C@@H](O)[C@H](O)[C@H]6O)[C@H](O)[C@H]5O[C@@H]5O[C@H](CO)[C@@H](O)[C@H](O)[C@H]5O)[C@](C)(CO)C4CC[C@@]3(C)[C@]1(C)C[C@H]2O,cell viability (log2),[1],0.0112
same,cell viability (log2),[2],-0.0408
same,cell viability (log2),[3],0.0934
same,cell viability (log2),[4],0.0403
CC[C@]1(O)C[C@H]2CN(CCc3c([nH]c4ccccc34)[C@@](C(=O)OC)(c3cc4c(cc3OC)N(C=O)[C@H]3[C@@](O)(C(=O)OC)[C@H](OC(C)=O)[C@]5(CC)C=CCN6CC[C@]43[C@@H]65)C2)C1,cell viability (log2),[7],-3.56 (active)
same,cell viability (log2),[8],-0.748 (active)
same,cell viability (log2),[9],-2.87 (active)
same,cell viability (log2),[10],-0.436 (active)
same,cell viability (log2),[11],-3.82 (active)
same,cell viability (log2),[12],-0.668 (active)
same,cell viability (log2),[13],-3.92 (active)
same,cell viability (log2),[14],-0.728 (active)
same,cell viability (log2),[15],-2.88 (active)
same,cell viability (log2),[16],-0.517 (active)
same,cell viability (log2),[17],-3.8 (active)
same,cell viability (log2),[18],-0.704 (active)
same,cell viability (log2),[19],-3.93 (active)
same,cell viability (log2),[20],-0.847 (active)
same,cell viability (log2),[23],-3.66 (active)
same,cell viability (log2),[24],-0.84 (active)
CCC1(O)CC2CN(CCc3c([nH]c4ccccc34)[C@@](C(=O)OC)(c3cc4c(cc3OC)N(C)C3[C@]45CCN4CC=C[C@@](CC)([C@@H](OC(C)=O)[C@]3(O)C(=O)OC)[C@H]45)C2)C1 (some centres not stated),cell viability (log2),[9],-3.54 (active)
same,cell viability (log2),[10],-0.483 (active)
same,cell viability (log2),[15],-3.67 (active)
same,cell viability (log2),[16],-0.537 (active)
CCC1=C[C@@H]2CN(C1)Cc1c([nH]c3ccccc13)[C@@](C(=O)OC)(c1cc3c(cc1OC)N(C)[C@H]1[C@@](O)(C(=O)OC)[C@H](OC(C)=O)[C@]4(CC)C=CCN5CC[C@]31[C@@H]54)C2,cell viability (log2),[7],-4.31 (active)
same,cell viability (log2),[8],-1.05 (active)
same,cell viability (log2),[11],-3.96 (active)
same,cell viability (log2),[12],-1.11 (active)
same,cell viability (log2),[13],-4.31 (active)
same,cell viability (log2),[14],-0.811 (active)
same,cell viability (log2),[17],-4.31 (active)
same,cell viability (log2),[18],-0.798 (active)
same,cell viability (log2),[19],-3.91 (active)
same,cell viability (log2),[20],-0.769 (active)
same,cell viability (log2),[23],-3.44 (active)
same,cell viability (log2),[24],-0.836 (active)
